The results in this text go back to PubChem BioAssay.

Assay [1] in a line: HepG2 liver cancer cell viability effects, profiling panel, resazurin fluorescence, 24 h, PK04 Diversity Set (AID 1172). The settings on record: higher = more signal. In general terms: The colour change of resazurin is a common sign of viable cells or microbes.
Assay [2] in a line: basal S. cerevisiae growth modulation, no modifier, primary screen, OD600, strain BY4716, 24 h, basal condition (AID 1173). Conditions: OD600, 24 h, higher = more signal, called active from +8 up or from −8 down.
Assay [3] is described as follows: MM1S myeloma cell viability, profiling panel, resazurin fluorescence, basal, 24 h, PK04 Diversity Set (AID 1174).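 Also: MM1S multiple myeloma cell line.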 Conditions: higher = more signal, called active from +8 up or from −8 down.
Assay [4] deals with Dihydroorotate dehydrogenase (quinone), mitochondrial (Plasmodium falciparum (isolate 3D7)) (UniProt Q08210). In words: PfDHODH enzyme inhibitors, primary screen, biochemical, C-terminal His tag, absorbance 600 nm (AID 1175).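 Also: recombinant parasite enzyme with a five histidine tag at its C terminus.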 The settings on record: DCIP absorbance 600 nm, higher = more signal, called active from +8 up or from −8 down.
Sequence of Dihydroorotate dehydrogenase (quinone), mitochondrial (Plasmodium falciparum (isolate 3D7)) (Q08210 whole entry, looked up): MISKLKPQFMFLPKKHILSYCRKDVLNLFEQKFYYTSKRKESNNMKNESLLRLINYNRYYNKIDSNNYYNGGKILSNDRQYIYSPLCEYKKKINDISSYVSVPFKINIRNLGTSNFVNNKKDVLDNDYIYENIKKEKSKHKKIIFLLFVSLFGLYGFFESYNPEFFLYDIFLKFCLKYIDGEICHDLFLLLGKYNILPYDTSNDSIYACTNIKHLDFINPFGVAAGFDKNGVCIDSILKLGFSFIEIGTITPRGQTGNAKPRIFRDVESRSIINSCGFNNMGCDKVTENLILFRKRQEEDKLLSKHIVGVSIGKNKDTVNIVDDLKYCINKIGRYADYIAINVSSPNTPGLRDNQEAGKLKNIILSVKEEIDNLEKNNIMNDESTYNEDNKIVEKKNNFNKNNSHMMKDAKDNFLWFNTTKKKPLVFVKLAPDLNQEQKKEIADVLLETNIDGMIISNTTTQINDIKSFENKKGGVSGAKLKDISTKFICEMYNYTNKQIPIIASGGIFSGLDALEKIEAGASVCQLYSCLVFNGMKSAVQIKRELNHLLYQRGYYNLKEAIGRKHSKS
Assay [5] can be described thus: P. aeruginosa biofilm formation inhibitors, primary screen, strain PAO1, LB-PBS medium, absorbance 600 nm (AID 1176). The settings on record: P. aeruginosa PAO1 growth/biofilm, A600, 12 h; higher = more signal.
Assay [6] is described as follows: S. cerevisiae RM11-1a growth modifiers, primary screen, strain RM11-1a, OD600, basal, 24 h (AID 1177).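 Also: cultures grown under basal conditions with no added stressor.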 The settings on record: OD600, 24 h, higher = more signal, called active from +8 up or from −8 down.
Assay [7] in a line: E. coli acrAB mutant growth effects, primary screen, E. coli filamentation inducers, strain DRC39, OD650, 24 h (AID 1178).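 Also: growth measured as culture turbidity by optical density at 650 nm.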 The settings on record: higher = more signal, called active from +8 up or from −8 down.
The nature of assay [8]: E. coli acrAB mutant growth effects, primary screen, E. coli filamentation inducers, strain DRC39, OD650, 48 h (AID 1179).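 Also: screen aims at cell division blockers that make cells filament.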 Conditions: E. coli DRC39 delta-acrAB growth, higher = more signal, called active from +8 up or from −8 down.
Assay [9] can be described thus: RPMI8226 myeloma cell viability, profiling panel, resazurin fluorescence, basal, 24 h, PK04 Diversity Set (AID 1180).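 Also: RPMI8826 multiple myeloma cell line at 5000 cells per well.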 Conditions: higher = more signal.
For assay [10], the target named is E3 ubiquitin-protein ligase XIAP (Homo sapiens) (UniProt P98170). As to the kind of experiment: XIAP binders, primary screen, biophysical, small-molecule microarray, fluorescence 635 nm (AID 1181).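 Also: score merges 667 nm emission and signal to noise over triplicate slides.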 The settings on record: small-molecule microarray binding, higher = more signal.
Sequence of E3 ubiquitin-protein ligase XIAP (Homo sapiens) (P98170 whole entry, looked up): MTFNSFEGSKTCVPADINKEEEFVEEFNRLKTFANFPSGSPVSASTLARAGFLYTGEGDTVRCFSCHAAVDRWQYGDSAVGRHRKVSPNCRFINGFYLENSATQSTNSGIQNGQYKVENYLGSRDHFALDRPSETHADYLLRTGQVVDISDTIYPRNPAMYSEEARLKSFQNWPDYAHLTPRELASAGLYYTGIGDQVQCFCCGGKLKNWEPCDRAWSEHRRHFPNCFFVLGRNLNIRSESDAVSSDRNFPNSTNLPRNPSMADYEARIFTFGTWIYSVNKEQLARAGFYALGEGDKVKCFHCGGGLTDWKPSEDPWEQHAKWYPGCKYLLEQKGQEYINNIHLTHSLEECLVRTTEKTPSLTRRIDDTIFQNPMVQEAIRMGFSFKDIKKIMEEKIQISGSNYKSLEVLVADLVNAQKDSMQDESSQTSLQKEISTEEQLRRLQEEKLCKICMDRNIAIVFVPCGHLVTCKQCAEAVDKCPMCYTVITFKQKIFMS
Assay [11] concerns XIP peptide (Xip251-270) binding. In words: small-molecule binders of XIP peptide, primary screen, biochemical, small-molecule microarray, fluorescence 635/667 nm, 0.1 µg/mL protein (AID 1182). Conditions: fluorescent protein binding, 635 nm, higher = more signal, called active from +8 up or from −8 down.
In another assay the test system is XIP peptide (Xip251-270). In words: small-molecule binders of XIP peptide, primary screen, biochemical, small-molecule microarray, fluorescence 635/667 nm, 0.5 µg/mL protein (AID 1183). The settings on record: small-molecule microarray binding, fluorescence 635 nm; higher = more signal.
A short description of assay [12]: Plasmodium falciparum growth inhibition, primary screen, strain 3D7, DAPI fluorescence, 100 nL (AID 1184).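 Also: parasites grown inside human red blood cells in medium with human serum.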 Conditions: P. falciparum 3D7 growth, 3 d, higher = more signal.
The target in assay [13] is Homeobox protein Hox-A13 (Mus musculus) (UniProt Q62424). As to the kind of experiment: inhibitors of HoxA13-DNA binding, primary screen, biochemical, fluorescence polarization, labeled oligonucleotide (AID 1185). The settings on record: 15 min, higher = more signal, called active from +8 up or from −8 down. On the technique in general: Fluorescence polarisation rises when a labelled molecule tumbles more slowly, as on binding a larger partner.
Sequence of Homeobox protein Hox-A13 (Mus musculus) (Q62424 whole entry, looked up): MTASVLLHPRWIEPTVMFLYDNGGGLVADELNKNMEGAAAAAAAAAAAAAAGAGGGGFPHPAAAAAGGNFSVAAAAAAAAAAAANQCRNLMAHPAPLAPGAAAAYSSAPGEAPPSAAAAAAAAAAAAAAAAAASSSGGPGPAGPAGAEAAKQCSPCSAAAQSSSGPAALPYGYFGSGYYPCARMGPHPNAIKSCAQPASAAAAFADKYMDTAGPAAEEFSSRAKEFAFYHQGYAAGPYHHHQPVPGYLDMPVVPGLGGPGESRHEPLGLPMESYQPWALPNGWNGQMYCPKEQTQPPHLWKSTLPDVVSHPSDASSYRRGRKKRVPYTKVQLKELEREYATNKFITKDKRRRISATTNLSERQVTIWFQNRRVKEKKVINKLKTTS

A short description of assay [14]: inhibitors of hydroxyurea-induced Chk1 phosphorylation, primary screen, imaging, HeLa, phospho-Chk1 antibody, percent positive cells (AID 1186). The settings on record: hydroxyurea-induced phospho-Chk1 immunofluorescence imaging, higher = more signal.
The nature of assay [15]: inhibitors of hydroxyurea-induced Chk1 phosphorylation, primary screen, imaging, HeLa, phospho-Chk1 nuclear intensity (AID 1187). Conditions: hydroxyurea-induced phospho-Chk1 immunofluorescence imaging, higher = more signal.

Activity calls are given as the source filed them. Unless noted, no rule for the calls is given here.

On to `Cc1cc(C)c(C(O)C2C=CC3C(=O)N(c4ccccc4)C(=O)C3N2Nc2ccccc2)c(C)c1` (centres undefined), for which the z-score in [1] is -0.156; in assay [2], 0.439 (inactive); in assay [3], -0.307 (inactive); in assay [5], 1.14 (inactive); in assay [6], 0.292 (inactive); in assay [7], -0.297 (inactive). For the same molecule, the z-score in assay [8] was 0.445 (inactive); in assay [9], -0.0598; in [12], -0.0689; in assay [13], -3.33 (inactive); in assay [14], 0.826 (inactive); in assay [15], 0.41 (inactive). The composite z-score in [4] was 0.224 (inactive); in [10], 0.0542; in [11], 0.733 (inactive); with XIP peptide (Xip251-270), 0.79.

For the molecule `O=C1NC(=O)C2C1C=CC(C(O)CCc1ccccc1)N2Nc1ccccn1` (centres undefined), the z-score in assay [1] is -0.875; in assay [2], 0.725 (inactive); in assay [3], -0.871 (inactive); in assay [5], 1.65 (inactive); in [6] it was -1.07 (inactive); in [7] it was 0.696 (inactive). The z-score in [8] was 1.07 (inactive); in [9], -0.717; in assay [12], 0.581; in [13] it was -0.354 (inactive); in [14] it was -0.181 (inactive); in assay [15], -0.426 (inactive). Moreover, the composite z-score was -0.505 (inactive) in assay [4], 0.107 in assay [10], 0.415 (inactive) in assay [11] and 0.932 in the assay with XIP peptide (Xip251-270).

In the case of `C=CCNC(=O)[C@H]1[C@@H]2C(=O)O[C@@H](c3ccccc3)[C@@H](c3ccccc3)N2[C@@H](c2ccc(O)cc2)[C@]12C(=O)N(C(=O)OCCOC)c1ccc(C#CC3(O)CCCCCC3)cc12`, the z-score in [1] is -0.0051; in [2], -0.897 (inactive); in [3], 0.221 (inactive); in [5], 0.806 (inactive); in assay [6] it was 2.27 (inactive); in assay [7], 0.665 (inactive). The z-score in [8] is 0.951 (inactive); in [9] it was 0.41; in assay [12], 0.351; in assay [13], -2.42 (inactive); in [14], -0.213 (inactive); in assay [15], 0.382 (inactive). In addition, the composite z-score was 0.157 (inactive) in assay [4], 0.0479 in [10], 1.44 (inactive) in assay [11] and 0.842 with XIP peptide (Xip251-270).

In the case of `C=CC[C@@]1(C(=O)NCCN2CCOCC2)N=C(c2ccc(OCCCO)cc2)O[C@@H]1c1ccccc1`, the z-score in assay [1] is 0.255; in assay [2], -0.0792 (inactive); in assay [3], 0.275 (inactive); in assay [5] it was 1.13 (inactive); in assay [6], 1.45 (inactive); in assay [7] it was 0.297 (inactive). Moreover, the z-score in [8] is -0.483 (inactive); in assay [9] it was 0.482; in assay [12], -0.825; in assay [13], -6.6 (inactive); in assay [14], 0.426 (inactive); in assay [15], 0.0737 (inactive). In addition, the composite z-score in assay [4] is 1.61 (inactive); in assay [10], -0.237; in [11] it was 0.202 (inactive); in the assay with XIP peptide (Xip251-270), 0.638.

For the molecule `COCCOC(=O)N1C(=O)[C@@]2(c3cc(C#Cc4ccc(OC)cc4)ccc31)[C@H](c1ccc(OCCO)cc1)N1[C@H](c3ccccc3)[C@H](c3ccccc3)OC(=O)[C@H]1[C@@H]2C(N)=O`, the z-score in assay [1] was -0.83; in assay [2], 1.71 (inactive); in [3] it was -1.85 (inactive); in assay [5], 3.36 (inactive); in assay [6], 2.82 (inactive); in assay [7], 0.721 (inactive). The z-score in assay [8] was 0.366 (inactive); in [9], -2.36; in [12] it was -1.97; in assay [13] it was -0.245 (inactive); in assay [14] it was 0.105 (inactive); in assay [15] it was 0.247 (inactive). Moreover, the composite z-score in assay [4] was -0.675 (inactive); in [10], 0.269; in assay [11] it was 1.12 (inactive); in the assay on XIP peptide (Xip251-270) it was 0.758.

Regarding `NC(=O)[C@H]1[C@@H]2C(=O)O[C@@H](c3ccccc3)[C@@H](c3ccccc3)N2[C@@H](c2ccc(O)cc2)[C@]12C(=O)Nc1ccc(C#CC3(O)CCCCCC3)cc12`, the z-score was -0.518 in [1]; -0.475 (inactive) in assay [2]; 0.522 (inactive) in assay [3]; 0.738 (inactive) in assay [5]; -0.323 (inactive) in [6]; 0.249 (inactive) in [7]. Also, the z-score in [8] is -0.815 (inactive); in [9], 0.159; in assay [12], -1.85; in assay [13], -1.28 (inactive); in assay [14], 0.526 (inactive); in assay [15], 0.301 (inactive). Further, the composite z-score in [4] was -0.885 (inactive); in [10] it was -0.102; in assay [11], 0.366 (inactive); with XIP peptide (Xip251-270) it was 0.836.

For `CCCC=C(CCC)[C@@H](NS(=O)(=O)c1cccc2cccnc12)c1ccc(C(=O)OC)cc1`, the z-score in assay [1] was 0.582; in [2], 1.35 (inactive); in assay [3], 0.058 (inactive); in [5], 0.371 (inactive); in assay [6], 1.04 (inactive); in assay [7], 0.134 (inactive). For the same molecule, the z-score was -0.754 (inactive) in assay [8]; 0.0013 in assay [9]; -0.271 in assay [12]; -2.22 (inactive) in [13]; -0.767 (inactive) in assay [14]; -0.492 (inactive) in assay [15]. Besides, the composite z-score in assay [4] is -0.0345 (inactive); in assay [10] it was 0.67; in assay [11] it was -0.357 (inactive); in the assay with XIP peptide (Xip251-270), 0.315.

As to `CCOc1cc(C(O)C2C=CC3C(=O)NC(=O)C3N2Nc2ccccn2)ccc1O` (centres undefined), the z-score in [1] is -1.35; in assay [2], 1.67 (inactive); in assay [3], -1.33 (inactive); in [5], 0.599 (inactive); in assay [6], 0.24 (inactive); in assay [7], -1.17 (inactive). The z-score is -0.0662 (inactive) in assay [8]; -0.672 in [9]; -0.296 in [12]; -0.998 (inactive) in assay [13]; 0.861 (inactive) in assay [14]; 0.746 (inactive) in assay [15]. Besides, the composite z-score in [4] is 0.21 (inactive); in assay [10] it was 0.0652; in [11], 0.113 (inactive); with XIP peptide (Xip251-270), 0.0151.

In the case of `C#CCNS(=O)(=O)N(C)C`, the z-score in assay [1] is 0.175; in assay [2], -0.61 (inactive); in assay [3], -0.207 (inactive); in assay [5], -0.218 (inactive); in [6], 0.648 (inactive); in [7], -0.263 (inactive). The z-score in assay [8] is 0.56 (inactive); in [9] it was 0.544; in assay [12] it was -0.265; in assay [13], -0.146 (inactive); in [14], -0.271 (inactive); in assay [15], 0.0602 (inactive). Also, the composite z-score in assay [4] is 0.196 (inactive); in [10], -0.05; in assay [11], 0.153 (inactive); in the assay with XIP peptide (Xip251-270) it was 0.0198.
